Measurements taken from PubChem BioAssay (NCI).
Compounds without any hit were thinned out: in the full panel of roughly 83,000, 20% have a hit.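 Treatment: one concentration, 48 hours, 96-well format. Scoring: percent growth, with anything below 10 considered active.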 Active and inactive are the calls of the source.

Experiments:
Assay in all cases: NCI-60 one-dose screen, 48 h (100 = growth as untreated, 0 = no growth, -100 = all killed)
Details in all cases: 10 µM
[1] = test system: HCT-15 colon
[2] = test system: HT29 colon
[3] = test system: SNB-75 CNS
[4] = test system: SNB-19 CNS
[5] = test system: U251 CNS
[6] = test system: PC-3 prostate
[7] = test system: SK-MEL-5 melanoma
[8] = test system: UACC-62 melanoma
[9] = test system: SK-MEL-28 melanoma
[10] = test system: LOX IMVI melanoma

Measured: growth

CC(=O)Nc1nc(-c2ccc(N3CCN(C)CC3)c(NS(=O)(=O)c3cccc4c(N(C)C)cccc34)c2)cs1
active: [9] -80.1%
inactive: [1] 18.5% | [2] 21.7% | [3] 56.5% | [4] 58.8% | [5] 28.1% | [6] 48.7% | [7] 12.5% | [8] 13.1%

Cc1ccc(/C(N)=N/c2sc(-c3ccccc3)nc2-c2ccccc2)cc1
inactive: [1] 46.1% | [2] 50.6% | [3] 82.4% | [4] 97.3% | [5] 75.1% | [6] 90.6% | [7] 89.2% | [8] 74.6% | [9] 81.5%

COc1ccc(NC(=O)Nc2ccc(OCC(=O)N=Nc3c(O)[nH]c4ccc([N+](=O)[O-])cc34)cc2)cc1
inactive: [1] 106% | [2] 95.2% | [3] 72.4% | [4] 40.4% | [5] 25% | [6] 81.9% | [7] 96% | [8] 104% | [9] 115%

Cc1noc2c(Cc3ccccc3)nn(CC(=O)N/N=C/c3ccc(Br)cc3)c(=O)c12
inactive: [1] 76.5% | [2] 71.1% | [3] 35.3% | [4] 75.4% | [5] 18.4% | [6] 82.7% | [7] 85.5% | [8] 79.7% | [9] 99.5%

CN1CCN(c2ccc(Nc3nc(NCCNC(=O)c4ccc(C(F)(F)F)cc4)c4sccc4n3)cc2)CC1
inactive: [4] 31.5% | [6] 41%
active: [1] -42.6% | [2] -67% | [3] -10.7% | [5] -17.7% | [7] -99.5% | [8] -89.7% | [9] -96.3%

O=C1Nc2ccc(F)cc2/C1=C/c1cccc(OCc2ccccc2)c1
inactive: [2] 20.6% | [3] 66.2% | [4] 23.9% | [6] 20.4% | [8] 16.5% | [9] 36.2%
active: [1] 0.287% | [5] 6.3% | [7] -24.7%

Clc1ccc(/C=N/Nc2ncnc3sc4c(c23)CCN(Cc2ccccc2)C4)cc1
active: [1] -25.1% | [2] -75.3% | [3] -85% | [5] -83.8% | [6] -59.7% | [9] -19%
inactive: [4] 18.4% | [7] 38.9% | [8] 18.9%

C=C1CCC2C3(C)COC(c4c(F)cccc4F)OC3CCC2(C)C1CC(O)C1=CCOC1=O (centres undefined)
inactive: [1] 18.3% | [2] 23% | [3] 45.1% | [4] 86.2% | [5] 69.1% | [6] 41% | [7] 68.2% | [8] 79.7% | [9] 62.3%

O=C1CCC(N2Cc3cc(CC(=O)Nc4ccc(N5CCCCC5)cc4)ccc3C2=O)C(=O)N1 (centres undefined)
active: [1] 7.29%
inactive: [3] 55.7% | [4] 49.2% | [5] 88.6% | [6] 26.7% | [7] 38.8% | [8] 78.1% | [10] 105% | [9] 76.4%

C=C[C@@]12CN3CC[C@]1(O)[C@@](C(=O)OC)(CO2)c1[nH]c2ccccc2c1C3
inactive: [1] 63.7% | [3] 105% | [4] 84.4% | [5] 81.8% | [6] 41.3% | [7] 18.3% | [8] 63.9% | [10] 67.2% | [9] 89.4%

COc1ccc(C2N(c3ccc(Br)cc3)N=C(C(C)=O)N2[C@H]2[C@H](OC(C)=O)O[C@H](COC(C)=O)[C@@H](OC(C)=O)[C@@H]2OC(C)=O)cc1 (some centres undefined)
inactive: [1] 61.4% | [2] 75.2% | [3] 74.7% | [4] 78.2% | [5] 74.8% | [6] 43.2% | [7] 77.7% | [8] 56.9% | [9] 86.4%
